In PubChem BioAssay AID1159580 (chemical genetic matrix, 2015):
“And” between values parts separate entries of the source, which are not always exact repeats. Equal entries are not always repeated. About 2,000 (36%) of roughly 5,500 compounds were called active. Not shown: some 18% with an inconclusive outcome. Rule as the data show it: active = normalized growth mostly below about 0.91 (no sharp cut-off); inconclusive = no clear call, values can overlap the other calls; inactive = mostly above about 0.92. The list shows a part of the results.

Experiment: chemical genetic growth profiling, strain panel (AID 1159580);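 also: tested at 20 µM; growth read once vehicle control cultures reached saturation at 30 °C; 1 = growth at the plate median or of vehicle wells; lower values mean less growth of the strain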
Details: S. cerevisiae deletion strains, growth OD

Measured: normalized growth

NC(=O)CN1CCCC1=O
inactive: locus YAL013W, strain DEP1, hits give low values 1.01 and 1 | locus YAL021C, strain ccr4, hits give low values 0.982 | locus YAL026C, strain drs2, hits give low values 0.988 | locus YAL030W, strain snc1, hits give low values 0.992 | locus YAL040C, strain CLN3, hits give low values 0.986 | locus YBL061C, strain skt5, hits give low values 0.985 | locus YBR009C, strain hhf1, hits give low values 1 | locus YBR021W, strain FUR4, hits give low values 1.02 | locus YBR023C, strain chs3, hits give low values 0.991 | locus YBR171W, strain sec66, hits give low values 0.982 | locus YBR229C, strain ROT2, hits give low values 1.01 | locus YBR231C, strain swc5, hits give low values 1 | locus YBR279W, strain paf1, hits give low values 0.99 | locus YCL011C, strain gbp2, hits give low values 0.999 | locus YCL016C, strain dcc1, hits give low values 0.986 | locus YCL029C, strain bik1, hits give low values 1.02 | locus YCL061C, strain MRC1 (second series), hits give low values 1 | locus YCL061C, strain MRC1, hits give low values 0.981 | locus YCL069W, strain vba3, hits give low values 0.996 | locus YCR088W, strain abp1, hits give low values 0.978 | locus YDL005C, strain med2, hits give low values 0.996 | locus YDL035C, strain GPR1, hits give low values 1.02 | locus YDL040C, strain nat1, hits give low values 0.993 | locus YDL074C, strain BRE1, hits give low values 0.985 | locus YDL101C, strain DUN1, hits give low values 0.999 | locus YDL134C, strain PPH21, hits give low values 1.02 | locus YDL185W, strain tfp1, hits give low values 1.01 | locus YDL192W, strain arf1, hits give low values 1.01 | locus YDR001C, strain nth1, hits give low values 0.993 | locus YDR069C, strain doa4, hits give low values 1 | locus YDR101C, strain arx1, hits give low values 0.991 | locus YDR137W, strain rgp1, hits give low values 0.98 | locus YDR159W, strain sac3, hits give low values 1.01 | locus YDR162C, strain NBP2, hits give low values 1.01 | locus YDR195W, strain ref2 0.976 | locus YDR297W, strain sur2, hits give low values 0.989 | locus YDR318W, strain mcm21, hits give low values 1.01 | locus YDR334W, strain swr1, hits give low values 0.979 | locus YDR335W, strain msn5, hits give low values 0.989 | locus YDR363W, strain ESC2, hits give low values 0.983 | locus YDR388W, hits give low values 1.01 | locus YDR392W, strain spt3, hits give low values 0.916 | locus YDR502C, strain sam2, hits give low values 1.01 | locus YEL003W, strain gim4, hits give low values 0.999 | locus YEL037C, strain rad23, hits give low values 0.986 | locus YEL061C, strain CIN8 (second series), hits give low values 0.984 | locus YEL061C, strain CIN8, hits give low values 1.01 | locus YER002W, strain NOP16, hits give low values 1 | locus YER015W, strain faa2, hits give low values 1.01 | locus YER016W, strain bim1, hits give low values 0.996 | locus YER110C, hits give low values 1.02 | locus YER111C, strain swi4, hits give low values 0.988 | locus YER155C, strain BEM2 (second series), hits give low values 0.975 | locus YER155C, strain BEM2, hits give low values 1.01 | locus YER167W, strain BCK2, hits give low values 1.01 | locus YFR010W, strain ubp6, hits give low values 0.972 | locus YGL078C, strain dbp3, hits give low values 1.02 | locus YGL086W, strain mad1, hits give low values 1 | locus YGL167C, strain pmr1, hits give low values 0.986 | locus YGL173C, strain kem1, hits give low values 0.998 | locus YGL227W, strain vid30, hits give low values 0.998 | locus YGL240W, strain doc1, hits give low values 0.993 | locus YGL248W, strain PDE1, hits give low values 0.994 | locus YGL253W, strain hxk2, hits give low values 1 | locus YGR078C, strain PAC10, hits give low values 0.991 | locus YGR135W, strain pre9, hits give low values 1.02 | locus YGR252W, strain gcn5, hits give low values 0.997 | locus YHR013C, strain ard1, hits give low values 0.963 | locus YHR027C, strain rpn1, hits give low values 0.988 | locus YHR030C, strain SLT2, hits give low values 1 and 0.994 | locus YHR079C, strain IRE1 (second series), hits give low values 1.01 | locus YHR079C, strain IRE1, hits give low values 0.995 | locus YHR094C, strain hxt1, hits give low values 1.01 | locus YHR129C, strain ARP1, hits give low values 1.01 | locus YHR142W, strain chs7, hits give low values 0.971 | locus YHR200W, strain rpn10, hits give low values 1.01 | locus YIL066C, strain RNR3, hits give low values 1.01 | locus YIL073C, strain SPO22, hits give low values 1.08 | locus YIL125W, strain kgd1, hits give low values 1.01 | locus YIR030C, strain dcg1, hits give low values 1.01 | locus YJL092W, strain hpr5, hits give low values 0.989 | locus YJL095W, strain BCK1 (second series), hits give low values 0.995 | locus YJL095W, strain BCK1, hits give low values 0.992 and 0.977 | locus YJL115W, strain asf1, hits give low values 0.985 | locus YJL129C, strain trk1, hits give low values 0.998 | locus YJL134W, strain LCB3, hits give low values 0.997 | locus YJL154C, strain vps35, hits give low values 0.987 | locus YJL164C, strain tpk1, hits give low values 0.998 | locus YJL166W, strain qcr8, hits give low values 0.968 | locus YJL168C, strain set2, hits give low values 1 | locus YJL187C, strain SWE1 (second series), hits give low values 1 | locus YJL187C, strain SWE1, hits give low values 0.982 | locus YJR043C, strain POL32, hits give low values 1.01 | locus YJR066W, strain TOR1, hits give low values 0.951 | locus YJR075W, strain HOC1, hits give low values 1 and 0.993
